In all, about 24,000 compounds went through this assay and about 40 (0.2%) were called active. For the sample, actives were picked, then their nearest neighbours and some compounds at random. Values without a mark were called inactive.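 How the source made its calls: active means inhibition of disassembly above about 33% (limit read from the data); inconclusive means likely self-fluorescent, control bead median signal at least 40; inactive means the rest.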
What follows are molecules tested on 26S proteasome (yeast, GFP-tagged, ATP-dependent disassembly) (assay: inhibitors of ATP-driven 26S proteasome dissociation, primary screen, biochemical, bead-based flow cytometry, GFP-tagged proteasome (AID 751;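 further: plate controls were ATP control with full disassembly for no effect and ATP-gamma-S intact proteasomes for full effect; higher percent means more bead fluorescence retained so stronger block of disassembly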)). Details: anti-FLAG beads, hits give high values, concentration not given here.

Compound	inhibition of disassembly
Cc1cc(C)c(C)c(S(=O)(=O)Nc2ccc(O)cc2)c1C	0.6%
CCn1ncc(C2=NOC(C(=O)Nc3ccccc3C(=O)OC)C2)c1C (configuration not stated)	0.71%
CN(Cc1ccccc1)C(=O)CCNC(=O)Cn1cnc2ccccc2c1=O	-0.53%
CC1CCCN(C(=O)c2ccc3c(c2)C(=O)N(CCC2=CCCCC2)C3=O)C1 (configuration not stated)	-0.2%
Cc1ccc(C(CC(=O)O)Nc2nc(N3CCCCC3)nc(N3CCCCC3)n2)cc1 (configuration not stated)	0.5%
Cc1cc(Nc2ccc(Br)cc2F)n2ncnc2n1	-4.6%
Cc1cccc(NC(=O)CSc2nnc(NC(=O)CN3CCOCC3)s2)c1	0.22%
COc1ccccc1C(=O)NCCn1cc(SCC(=O)NCc2ccco2)c2ccccc21	0.52%
CCOC(=O)N1CCN(C(=O)c2n[nH]c(=O)c3ccccc23)CC1	-0.81%
CN(CC(=O)NC1CCCCC1)S(=O)(=O)c1cccc2cccnc12	-0.29%
CCC(C(=O)Nc1ncccn1)(C(F)(F)F)C(F)(F)F	-0.33%
Fc1ccc2nc(Nc3nc4c(s3)CCCC4)sc2c1	96.9% (active)
COc1ccc(C2C3=C(OC(C)=O)c4ccccc4C3=Nc3c2c(=O)n(C)c(=O)n3C)cc1 (configuration not stated)	-0.28%
O=C(CCCN1C(=O)C2C3C=CC(C3)C2C1=O)N1CCN(c2ccccc2)CC1 (configuration not stated)	-1.14%
O=C(CN1CCN(c2ncc(C(F)(F)F)cc2Cl)CC1)Nc1ccc2c(c1)OCO2	2.15%
CC1C=CCC2C(=O)N(c3cccc(C(=O)N4CCCCCC4)c3)C(=O)C12 (configuration not stated)	-0.22%
CC(=O)Nc1ccc(NS(=O)(=O)c2cc(C)sc2C)cc1	1.22%
COc1ccc2oc(=O)c(C(=O)N3CCN(c4ccccc4F)CC3)cc2c1	-0.83%
Cc1noc(C)c1S(=O)(=O)Nc1ccc(C(=O)O)cc1	1.24%
CC(=O)NCC(=O)N(C)C(C(=O)Nc1ccc2c(c1)OCCO2)c1ccccc1 (configuration not stated)	2.08%
CCOc1ccc(N(CC(=O)NCc2ccc(OC)cc2)S(=O)(=O)c2c(C)noc2C)cc1	-1.57%
CN(C)CCCNC(=O)c1ccc2[nH]c3ccccc3c2c1	-0.71%
CCOCCc1c(O)nc(SCC(=O)NCc2ccco2)[nH]c1=O	-2.18%
Brc1cnc(N2CCCC2)nc1N1CCCCC1	-0.98%
CCOC(=O)CN1CC23C=CC(O2)C(C(=O)Nc2ccc(F)cc2)C3C1=O (configuration not stated)	0.62%
COc1ccc(CCNC(=O)CCCCn2c(=O)[nH]c3ccccc3c2=O)cc1OC	-2.22%
Cc1noc(/C=C/N(C)C)c1S(=O)(=O)N1CCCC(C(=O)NCc2ccco2)C1 (configuration not stated)	-7.75%
